Bioassay records: PubChem, several laboratories
ROMK mod: modulators of human ROMK potassium channel; Tet-inducible ROMK, thallium flux fluorescence; actives lie on both sides; 2% of 130,000 active; B-score at 10 µM;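 active = signal ratio slope over the read window, or its plate-corrected B-score, at least 3 SD from the plate mean, either direction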;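 note: B-score of the F/F0 ratio slope over 7 to 12 s after thallium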
Target sequence (P48048 whole entry, looked up): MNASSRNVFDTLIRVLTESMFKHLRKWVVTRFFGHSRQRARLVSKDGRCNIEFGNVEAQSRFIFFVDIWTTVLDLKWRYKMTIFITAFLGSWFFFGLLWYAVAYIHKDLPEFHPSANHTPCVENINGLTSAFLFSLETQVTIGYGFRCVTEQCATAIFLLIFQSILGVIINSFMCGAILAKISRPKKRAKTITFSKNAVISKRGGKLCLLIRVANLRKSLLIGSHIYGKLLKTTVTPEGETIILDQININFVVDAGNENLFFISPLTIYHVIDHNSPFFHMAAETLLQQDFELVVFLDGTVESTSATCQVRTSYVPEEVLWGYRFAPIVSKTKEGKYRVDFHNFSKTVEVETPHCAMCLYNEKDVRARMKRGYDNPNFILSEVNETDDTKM
Lmaj promast: inhibitors of Leishmania major promastigote growth; Leishmania major promastigotes, resazurin fluorescence viability; inhibition, % at 10 µM; 9% of 200,000 active; AID 1063; in the data active = inhibition above about 50%;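 note: promastigotes grown with compound for 44 hours at 28 °C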
m-calpain inh: inhibitors of pig calpain II | 0.37% of 220,000 active | inhibition, % at 16 µM | purified calpain II, fluorogenic peptide substrate, 30 min;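 active = inhibition above about 50%, limit read from the data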
WT yeast gro inh: growth inhibition of WT yeast, mitochondrial fusion screen. mitochondrial fusion phenotypic screen, WT strain. inhibition, % at 10 µM. 2.1% of 190,000 active; in the data active = inhibition above about 58%; tested in S. cerevisiae
Cl transport mod: modulates chloride dependent transport by human KCC2; KCC2 cells, thallium flux FluoZin-2 fluorescence; 2.2% of 190,000 active; B-score of Tl+ flux slope (higher = more flux/activation; lower = inhibition) at 10 µM; Q9H2X9;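 active = thallium flux slope and its plate-corrected score both differing from the plate sample mean at a set confidence after two filtering rounds, in either direction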;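 note: slope of fluorescence scaled to starting intensity during 10 to 20 s after thallium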
The depositor's hits bear a star. The list is not random: actives were taken first. Their share in the collection is about 12%.

`CCC(c1nnnn1C1CCCC1)N1CCN(c2ccccc2)CC1` (stereo not given) gave Lmaj promast 17, m-calpain inh -60, WT yeast gro inh 19 and Cl transport mod -0.68.
`OCC1(CCc2ccccc2)CCN(Cc2cc(F)ccc2-n2cccn2)CC1` gave ROMK mod -1.2, Lmaj promast 18, m-calpain inh -16, WT yeast gro inh 3 and Cl transport mod -0.43.
O=C(Nc1ccccc1C(F)(F)F)c1ccc(CN2CCC(Cc3ccccc3)CC2)cc1 was read as Lmaj promast 64*, m-calpain inh 5, WT yeast gro inh 30 and Cl transport mod 0.71.
Screening COc1cc([N+](=O)[O-])ccc1NC(=O)CN1CCN(C(=O)c2ccco2)CC1 returned ROMK mod -1.3, Lmaj promast -2, m-calpain inh 36, WT yeast gro inh 8 and Cl transport mod -0.88.
`CN1CCN(c2nc(-c3cccnc3)nc3ccccc23)CC1` gave ROMK mod -0.76, Lmaj promast 39, m-calpain inh 10, WT yeast gro inh 94* and Cl transport mod -0.75.
Cn1c(=O)c(=O)n(C)c2cc(S(=O)(=O)Nc3ccc4c(c3)OCCO4)ccc21 was read as Lmaj promast 64*, m-calpain inh 29, WT yeast gro inh 0 and Cl transport mod -2.5.
`Cc1cc(/C=C2\SC(=S)N(Cc3ccco3)C2=O)c(C)n1-c1cccnc1` gave Lmaj promast 5, m-calpain inh -36, WT yeast gro inh -17 and Cl transport mod 1.5.
O=C1CC2(CCCC2)CC(=O)N1CCCCN1CCN(c2ncccn2)CC1 was read as Lmaj promast 60*, m-calpain inh 29, WT yeast gro inh -2 and Cl transport mod 0.015.
Screening O=C(O/N=C1\CCCCC1c1ccc([N+](=O)[O-])cc1[N+](=O)[O-])c1c(F)cccc1F (stereo not given) returned Lmaj promast 62*, m-calpain inh 63* and WT yeast gro inh -5.
COC(=O)c1ccc(/C=N/OCC(=O)NC2CCCC(C)C2C)cc1 (stereo not given) was read as Lmaj promast 6, m-calpain inh 10, WT yeast gro inh 23 and Cl transport mod -0.67.
For COc1ccc(C2c3ccc4ccccc4c3Oc3ncn(Cc4ccco4)c(=N)c32)cc1OC (stereo not given) the results were Lmaj promast 58*, m-calpain inh 14, WT yeast gro inh 45 and Cl transport mod 0.52.
For COC(=O)C(C)Sc1nc2c(c(-c3ccc(OC)cc3)c1C#N)-c1ccccc1C2=O (stereo not given) the results were Lmaj promast 3.
COc1cc(NC2c3ccccc3C(=O)N2c2ccc(C)cn2)cc(OC)c1OC (stereo not given) was read as Lmaj promast 15, m-calpain inh -34, WT yeast gro inh 9 and Cl transport mod 0.92.
`CC(C)c1c(O)cc(-c2ccncc2)n(-c2ccc(Cl)cc2)c1=O` gave Lmaj promast 54*, m-calpain inh 4, WT yeast gro inh 17 and Cl transport mod -1.1.
Screening COC(=O)c1ccc(OCC(=O)c2ccccc2OC)cc1 returned Lmaj promast -2, m-calpain inh 13, WT yeast gro inh 7 and Cl transport mod -0.9.
COc1ccc(CNCC(=O)Nc2ccccc2-n2cccc2)cc1 was read as ROMK mod 1.5, Lmaj promast -5, m-calpain inh -17, WT yeast gro inh 1 and Cl transport mod -0.45.
Screening CCOc1ccccc1CN1CCN(C2CCSCC2)CC1CCO (stereo not given) returned ROMK mod 0.036, Lmaj promast 3, m-calpain inh -16, WT yeast gro inh 19 and Cl transport mod -0.36.
For CCNc1nc(NC(C)C)nc(N(n2cnnc2)S(=O)(=O)c2ccc(C)cc2)n1 the results were ROMK mod 0.42, Lmaj promast 58*, m-calpain inh 8, WT yeast gro inh -14 and Cl transport mod 0.055.
For CCOC(=O)c1ccc(N=c2sc(C(=O)OC)cc(=O)n2Cc2ccc3c(c2)OCO3)cc1 the results were Lmaj promast 100*, m-calpain inh -72 and WT yeast gro inh 2.
Screening CCOc1ncccc1C(=O)OCc1cccc([N+](=O)[O-])c1 returned ROMK mod -1.4, Lmaj promast 9, m-calpain inh 18, WT yeast gro inh -3 and Cl transport mod -0.23.
`O=C(NC(n1ccc(=O)[nH]c1=O)C(Cl)(Cl)Cl)C12CC3CC(CC(C3)C1)C2` (stereo not given) gave m-calpain inh 35 and Cl transport mod -1.2.
O=C(NC1=NCCS1)c1ccc(Cl)c(S(=O)(=O)N2CCOCC2)c1 was read as ROMK mod -0.29, Lmaj promast 3, m-calpain inh 17, WT yeast gro inh 17 and Cl transport mod -0.39.
CCOC(=O)c1sc(NC(=O)C(CC)Sc2nnc3c4ccccc4n(C(C)C)c3n2)nc1C (stereo not given) was read as Lmaj promast 72*, m-calpain inh -109, WT yeast gro inh 10 and Cl transport mod -0.86.
`CC1(C)Cc2nc(-c3ccccc3)nc(NNC(=O)c3ccco3)c2CO1` gave ROMK mod 0.091, m-calpain inh 16 and Cl transport mod -0.43.
Cc1cc([N+](=O)[O-])ccc1-c1ccc(C2Nc3ccccc3C(=O)N2O)o1 (stereo not given) was read as Lmaj promast 99*, m-calpain inh -8, WT yeast gro inh 40 and Cl transport mod 8.4*.
Screening COc1ccc(Cn2nnnc2C(c2cc3ccc(OC)cc3[nH]c2=O)N2CCC(C)CC2)cc1 (stereo not given) returned ROMK mod 1.1, Lmaj promast 16, m-calpain inh -53 and WT yeast gro inh -4.
`O=C(Nc1ccccn1)c1cc(-c2cccc(Cl)c2)nc2ccccc12` gave ROMK mod -0.76, Lmaj promast 16, m-calpain inh 16, WT yeast gro inh 65* and Cl transport mod -2.1.
For Fc1ccccc1Nc1nc(-c2ccncc2)nc2ccccc12 the results were ROMK mod -0.25, Lmaj promast 96*, m-calpain inh -2, WT yeast gro inh -6 and Cl transport mod 0.74.
For CCOC(=O)C1=C(C)C2C3C(=O)N(c4ccccc4C)C(=O)C3C1(C)C1C(=O)N(c3ccccc3C)C(=O)C21 (stereo not given) the results were ROMK mod -0.23, Lmaj promast 56*, m-calpain inh 7, WT yeast gro inh 1 and Cl transport mod -0.51.
`NC(=O)C[n+]1cccc(/C=N/O)c1` gave ROMK mod 0.37, Lmaj promast -4, m-calpain inh 12, WT yeast gro inh 11 and Cl transport mod 0.069.
`CCOc1ccc(N2C(=O)CC(N3CCN(c4ccc(C(=O)c5ccncc5)cc4)CC3)C2=O)cc1` (stereo not given) gave Lmaj promast 77* and Cl transport mod 0.81.
Screening CC[C@@H](C)[C@H](NC(=O)OC(C)(C)C)c1nnc(S(=O)(=O)Cc2cc(C)ccc2C)o1 returned ROMK mod -1.5, Lmaj promast -3, m-calpain inh 9, WT yeast gro inh 66* and Cl transport mod -6.4*.
Screening CSc1ccc(-c2nc(CN3CCCCC3c3cccnc3)c(C)o2)cc1 (stereo not given) returned Lmaj promast 51*, m-calpain inh -34 and WT yeast gro inh 17.
`CCCN1CCC(=NNc2ccc(C(=O)O)cc2)CC1` gave ROMK mod -0.78, Lmaj promast 90*, m-calpain inh 5, WT yeast gro inh 4 and Cl transport mod 0.039.
